Source: the supplement of paper PMC7556523
A number with no mark means an inactive call.

Key:
[1] = test system: Sporothrix brasiliensis CBS 133006; experiment: growth inhibition relative to untreated control; higher = more growth inhibition (more antifungal activity), active = 80 or more; extreme values may be limits of the assay; conditions: 1 µM; 48 h
Procedure, shortened: (§1)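 Each value is the percent growth inhibition compared with cells left untreated. Reference isolates were grown as yeast-form cells in brain heart infusion broth with 2% glucose for 7 days at 36°C, then exposed at 1 x 10^5 CFU/ml to library compounds at a final 1 μM for 48 h at 35°C in 5% CO2. Growth was inspected visually under an inverted light microscope and quantified by spectrophotometric readings, with runs in quadruplicate.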

[2] = test system: Sporothrix schenckii ATCC 32286; experiment: as above; conditions: 1 µM; 48 h
Procedure, shortened: as §1

SMILES	growth inhibition [1]	growth inhibition [2]
CC1COC(Cn2cncn2)(c2ccc(Oc3ccc(Cl)cc3)cc2Cl)O1 (stereo not drawn)	97% (active)	70.2%
Cc1nn(Cc2ccccc2)c(Cl)c1C(=O)NC1CCCCCC1	21.5%	3%
CC1(C)OB(O)c2ccc(C3=NOC(c4cc(Cl)c(F)c(Cl)c4)(C(F)(F)F)C3)cc21 (stereo not drawn)	0.5%	18%
Nc1c2c(nc3sc4c(c13)CCCC4)CCCC2	6.75%	17%
CC(C)(C)C(O)C(Oc1ccc(-c2ccccc2)cc1)n1cncn1 (stereo not drawn)	67.5%	61.8%
CO/N=C(\C(=O)OC)c1ccccc1CO/N=C(\C)c1cccc(C(F)(F)F)c1	96.8% (active)	40%
Cc1cc(C2=NOC(c3cc(Cl)c(F)c(Cl)c3)(C(F)(F)F)C2)ccc1C(=O)NCc1ccc2c(c1)C(C)(C)OB2O (stereo not drawn)	14.5%	18.2%
O=C1O[C@@H](COc2ccon2)CN1c1cc(F)c(C2=CCN(Cc3ccccc3)CC2)c(F)c1	2%	0%
O=C1O[C@@H](CO)CN1c1cc(F)c(C2=CCN(Cc3ccccc3)CC2)c(F)c1	6.75%	0.5%
CO[C@@H]1CN(c2ccc(C#CC3(O)CN4CCC3CC4)c(Cc3ccccc3)n2)C[C@H]1O (stereo partly drawn)	9.75%	5.5%
CCc1nn(C)c(C(=O)NCc2ccc(Oc3ccc(C)cc3)cc2)c1Cl	93.2% (active)	96.5% (active)
Cc1cccc(C(=O)Nc2ccnc(N(C)C3CCN(CC(C)C)CC3)c2)c1	5.5%	9%
CO/C=C(/C(=O)OC)c1ccccc1Oc1cc(Oc2ccccc2C#N)ncn1	95.5% (active)	27.5%
Cc1nn(C)c(C)c1NS(=O)(=O)c1c(Cl)cc(-c2ccnc(N3CCNCC3)c2)cc1Cl	15.2%	17.5%
